Reference: PubChem BioAssay (NCI)
About 83,000 compounds went through this panel and 20% of them were active in at least one assay; those are over-represented in the sample as a whole.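 Each cell line was grown in a 96-well plate and treated with one concentration of compound for 48 hours. Values below 10 were considered active.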 Values without a mark were called inactive. The source made the active and inactive calls.

Key:
Assay in all cases: NCI-60 one-dose screen, 48 h (100 = growth as untreated, 0 = no growth, -100 = all killed)
Details in all cases: 10 µM
BT-549 breast = tested on: BT-549 breast
MDA-MB-435 melanoma = tested on: MDA-MB-435 melanoma
SW-620 colon = tested on: SW-620 colon
MCF7 breast = tested on: MCF7 breast
HCT-116 colon = tested on: HCT-116 colon
HCC-2998 colon = tested on: HCC-2998 colon

| Compound | growth (BT-549 breast) | growth (MDA-MB-435 melanoma) | growth (SW-620 colon) | growth (MCF7 breast) | growth (HCT-116 colon) | growth (HCC-2998 colon) |
| --- | --- | --- | --- | --- | --- | --- |
| CC1(C)Cc2c(sc3ncn4nc(-c5ccc(O)cc5)nc4c23)CO1 | 65.1% | 77.4% | 94.5% | 66.5% | 81.7% | 118% |
| N=C(N)c1ccc(-c2ccc(-c3ccccc3)o2)nc1 | 101% | 81.4% | 86.7% | 72.3% | 76.6% | 27.5% |
| O=C(Nc1nc2ccccc2s1)Nc1ccc([N+](=O)[O-])cc1Cl | 16.2% | 40.4% | 95.6% | 74.3% | 18.7% | 76.1% |
| CSc1nn(-c2ccccc2)c2ncnc(Oc3ccccc3)c12 | 94.5% | 102% | 104% | 107% | 85.4% | 102% |
| COc1cc(/C=C\c2cc(OC)c(OC)c(OC)c2)cc(NS(=O)(=O)c2ccc(Cl)cc2)c1OC | 40.6% | -39.1% (active) | 30.4% | 26.5% | 14.7% | 18.6% |
| N#CCCN1C/C(=C/c2ccc(Cl)cc2)C(=O)/C(=C/c2ccc(Cl)cc2)C1 | -24.5% (active) | -66.5% (active) | -48.4% (active) | -10.2% (active) | -54.5% (active) | -84.6% (active) |
| O=C1/C(=C\c2ccc(F)cc2)CN(C(=O)c2ccccc2)C/C1=C\c1ccc(F)cc1 | 34.9% | -39.4% (active) | -44.4% (active) | 1.32% (active) | -55.3% (active) | 16.4% |
| COc1ccc(/C=C2/CN(C(=O)c3ccccc3F)C/C(=C\c3ccc(OC)cc3)C2=O)cc1 | 37% | -46.2% (active) | -42.3% (active) | 8.16% (active) | -62.6% (active) | -73.1% (active) |
| N=C(N)c1ccc(-c2ccc(-c3cccs3)s2)s1 | 66.9% | -88.5% (active) | -66.4% (active) | -65% (active) | -87% (active) | -80.3% (active) |
| CN(C)C=Nc1cc(Cl)ccc1Cl | 112% | 97.9% | 103% | 101% | 104% | 108% |
| C#Cc1ccc(-n2c(/C=C/c3ccc4ccccc4n3)nc3ncccc3c2=O)cc1 | 5.21% (active) | -11.5% (active) | -51% (active) | 6.42% (active) | -25% (active) | -75.3% (active) |
| COc1ccc2c(c1)C(=O)c1c-2c(=O)n(CCCN(C)C)c2cc(OC)c(OC)cc12 | 86.1% | 80.9% | 56.8% | 28.4% | 53.1% | 82.8% |
| CCC(=O)N1C/C(=C/c2ccc(Br)cc2)C(=O)/C(=C/c2ccc(Br)cc2)C1 | -48.4% (active) | -63% (active) | -64.2% (active) | -16.1% (active) | -88.4% (active) | -85.9% (active) |
| N=C(N)c1ccc(-c2ccc(-c3cccs3)s2)cc1 | 93.2% | -85.9% (active) | -66.2% (active) | -79.4% (active) | -67.1% (active) | -69.5% (active) |
| CC(C)=CCc1cc(O)cc2c1OC(C=C(C)C)C1=C2C(=O)C2=C(C1=O)S(=O)(=O)CCN2 (configuration not stated) | 58.9% | -68.3% (active) | 4.52% (active) | -50% (active) | -8.73% (active) | 36.4% |
| COc1ccc([N+](=O)[O-])c(C(=O)O)c1 | 102% | 97.9% | 101% | 93.8% | 103% | 106% |
| CCOC(=O)N1C/C(=C/c2ccc(OC)cc2)C(=O)/C(=C/c2ccc(OC)cc2)C1 | -12.8% (active) | -33.4% (active) | -38.7% (active) | -5.59% (active) | -82.8% (active) | -92.5% (active) |
| C#Cc1ccc(-n2c(/C=C/c3ccc4ccccc4c3)nc3ncccc3c2=O)cc1 | 52.4% | 12.8% | 19.2% | 18.6% | 21% | 31.1% |
| C#Cc1ccc(-n2c(/C=C/c3ccc(O)c(OC)c3)nc3ncccc3c2=O)cc1 | 95.5% | 71.2% | 102% | 89.1% | 97.4% | 112% |
| COc1cc(NC(=O)CCSc2nc3ccc(Cl)cc3c(=O)n2Cc2ccccc2)cc(OC)c1OC | 73% | 89% | 86.2% | 70% | 53% | 100% |

| Compound | growth (BT-549 breast) | growth (MDA-MB-435 melanoma) | growth (SW-620 colon) | growth (MCF7 breast) | growth (HCT-116 colon) | growth (HCC-2998 colon) |
| --- | --- | --- | --- | --- | --- | --- |
| CCc1ccc2c(c1)N(CCO)C1=C(C(=O)OC1)C2c1ccccc1 (configuration not stated) | 87.7% | 21.6% | 97.2% | 92.2% | 89.3% | – |
| Cc1cc(Nc2ccc(Cl)cc2)nc(NCCCNc2ccnc3cc(Cl)ccc23)n1 | -86.7% (active) | -88.6% (active) | -67.4% (active) | -100% (active) | -97.4% (active) | -88.9% (active) |
| O=[N+]([O-])c1ccc(Oc2cccnc2)c([N+](=O)[O-])c1 | 72.3% | 26.9% | 1.5% (active) | 46.7% | 8.43% (active) | – |
| COc1ccc(-c2nc(-c3nc4cc(Cl)c(Cl)cc4[nH]3)c3ccccn23)cc1 | 71.9% | 65.2% | 79.6% | 69.6% | 24.8% | 76.4% |
| C#Cc1ccc(-n2c(/C=C/c3ccc(O)cc3)nc3ncccc3c2=O)cc1 | 74.9% | -45.5% (active) | 34.5% | 10.5% | 48.5% | 93% |
| O=C1/C(=C\c2ccc(Cl)cc2)CN(C(=S)Nc2ccccc2)C/C1=C\c1ccc(Cl)cc1 | -66.6% (active) | -82.1% (active) | -84.9% (active) | -83.9% (active) | -62.8% (active) | -89% (active) |
| N#CCCN1C/C(=C/c2ccc(Br)cc2)C(=O)/C(=C/c2ccc(Br)cc2)C1 | -23.3% (active) | -43.3% (active) | -53.7% (active) | 0.16% (active) | -50.8% (active) | -87.4% (active) |
| COc1ccc(/C=C2/CN(C(=O)c3ccc(C)cc3)C/C(=C\c3ccc(OC)cc3)C2=O)cc1 | 94% | 41.3% | 71.3% | 32.8% | -27% (active) | 71.3% |
| COc1ccc(-c2nc(-c3nc4cc(Cl)c(F)cc4[nH]3)c3ccccn23)cc1 | 91% | 64.4% | 71.6% | 58.1% | 71.4% | 72.2% |
| CCC(=O)N1C/C(=C/c2ccc(Cl)cc2)C(=O)/C(=C/c2ccc(Cl)cc2)C1 | -18.7% (active) | -58.6% (active) | -63.6% (active) | -77.9% (active) | -85.4% (active) | -89.3% (active) |
| CCC(=O)N1C/C(=C/c2ccc(OC)cc2)C(=O)/C(=C/c2ccc(OC)cc2)C1 | 13.2% | -28.1% (active) | -50.1% (active) | -4.78% (active) | -70.8% (active) | -84% (active) |
| c1ccc(CNc2ncnc3scc(-c4cccs4)c23)nc1 | 63.7% | 63.7% | 86.1% | 67.1% | 66.5% | 106% |
| COc1cccc(Cn2c(-c3nonc3N)nc3ccccc32)c1 | 47.9% | -73.9% (active) | 14.4% | 15.5% | 18.3% | 23.7% |
| COc1cc(Cl)cc(-c2nn(-c3cccc(NC(=O)c4ccc(N5CCOCC5)c(C(F)(F)F)c4)c3)cc2-c2ccncc2)c1 | 73% | 63.4% | 69.2% | 45.3% | 47.7% | 52.3% |
| C#Cc1ccc(-n2c(/C=C/c3ccc(C(F)(F)F)cc3)nc3ncccc3c2=O)cc1 | 24.8% | 6.06% (active) | -12.3% (active) | 14.9% | 1.75% (active) | 18.7% |
| O=S(=O)(NCCCNc1nccc(-c2c(-c3ccc(F)cc3)nc3sccn23)n1)c1ccc(F)cc1 | 52.8% | 20.6% | 47.1% | 32.8% | 28.9% | 37.6% |
| O=C1/C(=C\c2ccccc2)CN(C(=O)c2ccccc2F)C/C1=C\c1ccccc1 | -24.6% (active) | -35.6% (active) | -71.7% (active) | -37.6% (active) | -84.8% (active) | -84.1% (active) |
| COc1cc(Nc2ncnc(Nc3ccc4c(n3)NC(=O)C(C)(C)O4)n2)cc(OC)c1OC | 33.7% | 16.6% | 32.9% | 21.9% | 24.2% | 79.1% |
| O=C1/C(=C\c2ccc(F)cc2)CN(C(=O)c2ccccc2F)C/C1=C\c1ccc(F)cc1 | -43.2% (active) | -47.4% (active) | -78.3% (active) | -72.1% (active) | -75% (active) | -83.8% (active) |
